CHOP inhibitor – CHOP inhibition in unfolded protein response; CHO-K1 CHOP-promoter luciferase, tunicamycin-induced, 15-18 h; inhibition, % at 10 µM; actives 3.8% (n = 220,000);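 active means compounds that reduced the stress-induced luciferase reporter signal by more than about 70% of percent inhibition, limit read from the data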;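 further: 0% = tunicamycin plus vehicle and 100% = wells without tunicamycin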
Hsp70 activator – transcriptional activators of Hsp70 | HeLa Hsp70 promoter luciferase reporter, luminescence; scaled: vehicle 0, proteasome-inhibitor control 100% | activation, % at 10 µM | actives 0.04% (n = 200,000);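 active means activation above the mean across all tested compounds plus 3 SD, cutoff set per campaign, cut at about 5.5% in these data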;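 further: 100% = MG132 at 30 µM as the positive control and 0% = DMSO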
S1P4 antagonist – blocks the human S1P4 receptor | O95977 | S1P4-expressing cells, antagonist mode, reporter read-out | inhibition, % at 4.98 µM | actives 0.26% (n = 220,000) | AID 1510; in the data active means inhibition above about 29%;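 further: 0% = wells stimulated with agonist and 100% = vehicle wells without agonist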
Target sequence (O95977 whole entry, looked up): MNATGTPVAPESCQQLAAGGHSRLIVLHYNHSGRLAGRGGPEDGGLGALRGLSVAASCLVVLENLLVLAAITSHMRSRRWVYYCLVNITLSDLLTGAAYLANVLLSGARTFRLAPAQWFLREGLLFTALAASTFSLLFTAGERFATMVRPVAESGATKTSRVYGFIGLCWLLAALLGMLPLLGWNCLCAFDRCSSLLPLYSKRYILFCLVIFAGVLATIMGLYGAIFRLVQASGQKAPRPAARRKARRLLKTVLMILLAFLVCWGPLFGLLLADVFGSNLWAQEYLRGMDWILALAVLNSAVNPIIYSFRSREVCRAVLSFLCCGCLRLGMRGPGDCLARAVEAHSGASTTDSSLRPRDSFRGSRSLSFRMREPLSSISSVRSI
S1P4 ag – human S1P4 receptor agonism. O95977. S1P4-expressing cell line, agonist reporter assay. activation, % at 4.98 µM. actives 0.35% (n = 220,000); in the data active means activation above about 11%;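 further: 0% = DMSO vehicle and 100% = reference agonist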
CHOP inh conf – confirmation of CHOP induction inhibitors; actives 45% (n = 2,100); CHO-CHOP promoter luciferase reporter, tunicamycin-induced, luminescence; shares compounds with CHOP inhibitor; inhibition, % at 10 µM;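 active means mean of three repeat readings of reporter signal inhibition above a set limit, cut at about 70% in these data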;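 further: 0% = tunicamycin plus vehicle and 100% = wells lacking tunicamycin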
* = called active by the depositor. In the library only some 4.2% were active in any assay of this set; here they are far more common.

`CCCCC1=CC2=C(c3ccco3)C(=O)C(C)(OC(=O)c3ccc(OC)cc3)C(=O)C2=CN1Cc1ccc2c(c1)OCO2` (stereo unspecified) gave CHOP inhibitor 102* and CHOP inh conf 24.
For Cc1ccc(-c2nn(-c3ccccc3)cc2C=C2C(=O)CC(C)(C)CC2=O)cc1 the results were CHOP inhibitor 98*, Hsp70 activator 0, S1P4 antagonist -17, S1P4 ag -1 and CHOP inh conf -9.
For O=C(c1nnc(-c2ccncc2)o1)c1ccccc1Cl the results were CHOP inhibitor 1, Hsp70 activator 0, S1P4 antagonist -6 and S1P4 ag -1.
`COc1ccc(-c2nc(CS(=O)CC(=O)NCc3ccco3)c(C)o2)cc1` (stereo unspecified) gave CHOP inhibitor 23, Hsp70 activator 0, S1P4 antagonist 4 and S1P4 ag -3.
COc1ccc(NC2=C(Cl)C(=O)N(CCc3ccccc3)C2=O)cc1 was read as CHOP inhibitor 2, Hsp70 activator 0, S1P4 antagonist -8 and S1P4 ag 6.
`O=[N+]([O-])c1ccc(NC(=S)NCCc2ccc(Cl)cc2)cc1` gave CHOP inhibitor 105*, Hsp70 activator 0, S1P4 antagonist 5, S1P4 ag 0 and CHOP inh conf 94*.
`Cc1cc2ncn(/N=C/c3cccnc3)c2cc1C` gave CHOP inhibitor 13, Hsp70 activator 0, S1P4 antagonist 2 and S1P4 ag -1.
O=C(/C=C/c1ccccc1)c1ccccc1 was read as CHOP inhibitor -64, Hsp70 activator 0, S1P4 antagonist -8 and S1P4 ag 3.
CCCn1c(/N=C/c2c[nH]c3ccccc23)nc2ccccc21 was read as CHOP inhibitor 105*, Hsp70 activator 0, S1P4 antagonist -8, S1P4 ag -2 and CHOP inh conf 4.
Cc1cc(N=Nc2c(O)c3ccccc3[nH]c2=O)ccc1N=Nc1ccc(C(=O)N(C)C)cc1 was read as CHOP inhibitor 105*, S1P4 antagonist -17, S1P4 ag 2 and CHOP inh conf 18.
`COc1cc(/C=C2\CC/C(=C\c3cc(OC)c(O)c(OC)c3)C2=O)cc(OC)c1O` gave CHOP inhibitor 101*, Hsp70 activator 0, S1P4 antagonist -11, S1P4 ag 1 and CHOP inh conf 101*.
For O=S(=O)(Nc1ccccc1)c1ccc(Oc2ncc(C(F)(F)F)cc2Cl)cc1 the results were CHOP inhibitor 109*, Hsp70 activator 0, S1P4 antagonist 4, S1P4 ag 0 and CHOP inh conf 115*.
CCOc1cc(/C=N/NC(=O)Cc2ccc(C(F)(F)F)cc2[N+](=O)[O-])c(Br)cc1OC was read as CHOP inhibitor 101*, Hsp70 activator 0, S1P4 antagonist 1, S1P4 ag 0 and CHOP inh conf 100*.
For NCCc1nnc(SCc2ccccc2F)o1 the results were CHOP inhibitor 22, Hsp70 activator 0, S1P4 antagonist -7 and S1P4 ag 1.
Screening CN(C)C(=O)CSc1nnc(Cc2ccccc2)n1Cc1ccco1 returned CHOP inhibitor 20, Hsp70 activator 0, S1P4 antagonist 0 and S1P4 ag -5.
For CCN1CCN(Cc2ccc(NC(=O)c3cc(NC(=O)c4cncc(-c5ccc(C#N)cc5)c4)cc(OC)c3)cc2C(F)(F)F)CC1 the results were CHOP inhibitor 107* and CHOP inh conf 60.
For O=C1c2ccccc2C(=O)N1OCc1cccc(Cl)c1 the results were CHOP inhibitor 28, Hsp70 activator 0, S1P4 antagonist -13 and S1P4 ag 0.
`CC(=O)N1CCC(=NNc2ccnc3cc(Cl)ccc23)CC1` gave CHOP inhibitor -13, Hsp70 activator 0, S1P4 antagonist -19 and S1P4 ag 3.
For FC(F)(F)c1nnc2sc(-c3ccncc3)nn12 the results were CHOP inhibitor 6, Hsp70 activator 0, S1P4 antagonist -2 and S1P4 ag 0.
`O=C1CCCCC1Sc1nnc(-c2ccc3c(c2)OCO3)o1` (stereo unspecified) gave CHOP inhibitor 50, Hsp70 activator -1, S1P4 antagonist -8 and S1P4 ag 0.
`O=C(Nc1ccc2ccccc2n1)C1CCCCC1` gave CHOP inhibitor -17, S1P4 antagonist 13 and S1P4 ag 1.
O=[N+]([O-])c1ccc(NC(=S)NCCc2ccccc2)cc1 was read as CHOP inhibitor 46, Hsp70 activator 0, S1P4 antagonist -17 and S1P4 ag -2.
`CCOc1ccc(-c2n[nH]c(C)c2Oc2ccc(OC)cc2)c(O)c1` gave CHOP inhibitor 108*, Hsp70 activator 0, S1P4 antagonist -7, S1P4 ag 0 and CHOP inh conf 88*.
Screening Cc1ccccc1Nc1nc(-c2sc(NC(=O)c3ccc([N+](=O)[O-])cc3)nc2C)cs1 returned CHOP inhibitor 34, Hsp70 activator 0, S1P4 antagonist 10 and S1P4 ag -1.
Screening COCCn1c(SCC(=O)Nc2ccc(C)cc2C)nc2c(oc3ccccc32)c1=O returned CHOP inhibitor 101*, Hsp70 activator 0, S1P4 antagonist -17, S1P4 ag 1 and CHOP inh conf 22.
`Cc1cc(C)c(NC(=O)CN2CCC(NC(=O)NC3CCCCC3)CC2)c(C)c1` gave CHOP inhibitor -1, Hsp70 activator 0, S1P4 antagonist -7 and S1P4 ag 1.
For O=C(Nc1ccc(-c2nc3ccccc3o2)cc1)c1ccc(N2CCOCC2)c([N+](=O)[O-])c1 the results were CHOP inhibitor 101*, Hsp70 activator 0, S1P4 antagonist 1, S1P4 ag 2 and CHOP inh conf 114*.
`CC(C)NC(=O)NC(=O)CSc1nnc(COc2ccccc2F)n1C(C)C1CC2CCC1C2` (stereo unspecified) gave CHOP inhibitor 106*, Hsp70 activator 0, S1P4 antagonist 15, S1P4 ag 0 and CHOP inh conf 38.
`Cc1snc2sc(C(=O)c3ccc(F)cc3)c(N)c12` gave CHOP inhibitor -9, S1P4 antagonist 8 and S1P4 ag 0.
CCOC(=O)c1c(N2C(=O)C=CC2=O)sc(C)c1C was read as CHOP inhibitor 109*, Hsp70 activator 0, S1P4 antagonist -16, S1P4 ag -5 and CHOP inh conf 7.
Screening COc1cc([C@@H]2c3cc4c(cc3[C@@H](O)[C@@H](CO)[C@@H]2CO)OCO4)cc(OC)c1O[Si](C)(C)C(C)(C)C returned CHOP inhibitor 100* and CHOP inh conf 117*.
Screening Fc1ccc(CNc2nc(-c3ccco3)cc(C(F)(F)F)n2)cc1 returned CHOP inhibitor 11, Hsp70 activator 0, S1P4 antagonist 2 and S1P4 ag -1.
For COc1ccc(Cn2c(C)nnc2-c2cnn(C)c2N)cc1OC the results were CHOP inhibitor -2, Hsp70 activator 0, S1P4 antagonist 12 and S1P4 ag 0.
`O=C(Nc1ccc2oc(=O)ccc2c1)c1ccc(-c2cccc(Cl)c2)o1` gave CHOP inhibitor 100*, S1P4 antagonist -7, S1P4 ag 1 and CHOP inh conf 16.
